PubChem BioAssay AID2661 (Broad Institute, 2010)
In all, about 320,000 compounds went through this assay and about 240 (0.075%) were called active. The full list was thinned out, with actives kept by preference. Values without a mark were called inactive.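 How the source made its calls: active means inhibition at or above 25%, using the most active replicate where run in duplicate; inactive means inhibition below 25%.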

target: Serine/threonine-protein kinase 33 (Homo sapiens) (UniProt Q9BYT3); assay: inhibitors of purified STK33 kinase, primary screen, biochemical, ADP-Glo luminescence, homogeneous, cell-free (AID 2661); details: purified STK33, MBP phosphorylation, at 10 µM, active compounds read high
Sequence (Q9BYT3 whole entry, looked up): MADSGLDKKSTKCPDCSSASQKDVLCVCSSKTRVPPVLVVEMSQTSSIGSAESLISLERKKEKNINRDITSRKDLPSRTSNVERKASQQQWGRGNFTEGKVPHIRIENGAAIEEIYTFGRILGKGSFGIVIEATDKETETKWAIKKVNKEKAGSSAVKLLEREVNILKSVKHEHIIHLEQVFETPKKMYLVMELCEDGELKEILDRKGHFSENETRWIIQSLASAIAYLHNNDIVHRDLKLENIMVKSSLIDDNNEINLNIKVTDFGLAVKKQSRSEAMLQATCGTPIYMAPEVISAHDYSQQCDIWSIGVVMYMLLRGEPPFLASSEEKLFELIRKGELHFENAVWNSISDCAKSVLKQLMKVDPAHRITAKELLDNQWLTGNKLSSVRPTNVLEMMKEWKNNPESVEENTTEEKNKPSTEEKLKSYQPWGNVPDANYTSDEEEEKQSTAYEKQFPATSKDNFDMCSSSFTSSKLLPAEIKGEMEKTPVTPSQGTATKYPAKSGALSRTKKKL

SMILES | inhibition
CN=c1scc(-c2cc(OC)ccc2OC)n1/N=C/c1c(C)[nH]c2ccccc12 | -0.488%
O=C(CSc1nccn1-c1cccc(F)c1)NC1CCCC1 | 0.473%
Cn1cccc1C(=O)OCC(=O)NCCc1ccccc1 | -0.939%
CC(C)NC(=O)Nc1cccc2c1O[C@H](CN(C)S(=O)(=O)c1cccs1)[C@@H](C)CN([C@H](C)CO)C2=O | -0.082%
Cc1noc(C)c1C(=O)OC(C)C(=O)Nc1ccc2c(c1)OCO2 (stereo not drawn) | -2.76%
O=C(Cn1cnc2c(OCc3ccccc3)ncnc21)NCc1nc2ccccc2[nH]1 | 0.0433%
COc1ccc2sc(-c3ccc(S(C)(=O)=O)cc3)c(C#Cc3cncn3C)c2c1 | -0.341%
CC(C#N)OC(=O)c1cccnc1SCC(=O)Nc1ccc2c(c1)OCO2 (stereo not drawn) | 0.605%
O=C(CNC(=O)c1n[nH]c2ccccc12)Nc1cc(Cl)ccc1Cl | 1.57%
CC(C)n1cnc2c(NCc3ccccc3)cc(N[C@@H](CO)Cc3ccccc3)cc21 | 0.0472%
CCC(CO)Oc1cc(NCc2ccccc2)c2ncn(C3CCCC3)c2c1 (stereo not drawn) | 3.27%
CC1(C)CC[C@@]2(C(=O)O)C(C1)C1=CCC3[C@@]4(C)CC[C@H](O)C(C)(C)C4CC[C@@]3(C)[C@]1(C)C[C@H]2O (stereo partly drawn) | -0.618%
COc1c(O)cc2oc(-c3ccc(O)c(O)c3)cc(=O)c2c1O | 44.2% (active)
CC1CC(=NNC(=O)C2COc3ccccc3O2)CC(C)(C)C1 (stereo not drawn) | -2.29%
COc1ccc(C2(c3ccc(OC)cc3)NC(=O)N(CC(=O)Nc3cc(C)on3)C2=O)cc1 | -0.176%
COc1ccc2[nH]c(C(=O)N/N=C/c3cc(OC)c(OC)c(OC)c3)cc2c1 | 2.65%
Cc1ccc(C(=O)Nc2ccccc2-c2ccccc2)cc1S(=O)(=O)Nc1ccccc1 | -1.82%
Cc1ccccc1NC(=O)CSC(=O)c1ccccc1 | -0.158%
Cc1cccc(NC(=S)Nc2ccc3cn[nH]c3c2)c1 | 11.6%
O=C(C[C@H]1C/C=C\C[C@@H](NC(=O)OCC2c3ccccc3-c3ccccc32)C(=O)O[C@@H](c2ccccc2)CNC1=O)N[C@H](CO)Cc1ccccc1 | 0.211%
CCOc1cc(/C=C2\SC(N3CCCC(C)C3)=NC2=O)ccc1O (stereo not drawn) | 26.4% (active)
Fc1ccc2cnc(-c3ccccc3)cc2c1 | -0.562%
CC(NC(=O)COC(=O)CCC(=O)c1ccc(Cl)cc1)c1ccccc1 (stereo not drawn) | 0.0433%
Cc1ccc(C2(C)NC(=O)N(CC(=O)N3CC(=O)Nc4ccccc43)C2=O)cc1 (stereo not drawn) | -1.43%
O=C(Nc1ccccc1-c1nnn(CC(=O)N2CCN(c3ccccc3)CC2)n1)c1cccs1 | -0.118%
COc1ccccc1CNC(=O)COC(=O)c1cccs1 | -1%

SMILES | inhibition
O=C1N=C(N2CCc3ccccc3C2)S/C1=C\c1ccc(O)cc1 | 11%
CC1CCN(C2=NC(=O)/C(=C/c3cn[nH]c3-c3ccccc3)S2)CC1 | 0.902%
Cc1cc(NC(=O)CSc2ncc(C(F)(F)F)cc2Cl)no1 | -0.4%
O=C1CC2(CCCC2)C(=O)N1CN1CCN(S(=O)(=O)c2ccc(F)cc2F)CC1 | 0.0533%
C=CC[C@H](CC(=O)N(CCO)Cc1ccccc1)C(=O)N[C@@H](COC(=O)[C@@H](CC=C)Cc1ccc(F)cc1)Cc1ccccc1 | -2.76%
C[C@H](CO)N1C[C@H](C)[C@@H](CN(C)C(=O)NC2CCCCC2)Oc2ccc(NC(=O)c3ccncc3)cc2C1=O | 0.225%
COc1ccc(C(=O)O)cc1S(=O)(=O)NC1CCN(Cc2ccccc2)CC1 | -0.986%
CCOc1cc(/C=C2\SC(N3CCCCC3)=NC2=O)ccc1O | 8.65%
N=c1c2c(-c3ccccc3)c(-c3ccccc3)n(Cc3ccccc3)c2ncn1CCCO | -0.27%
CCOc1ccc(Br)cc1S(=O)(=O)Nc1ccc(S(=O)(=O)Nc2cc(C)on2)cc1 | -0.663%
COc1ccc(-c2nc3cnccn3c2NC2CCCCC2)cc1-c1cccc(Cl)c1 | 0.0525%
COc1ccc(C(=O)NC2CC2)cc1OC1CCN(Cc2cnn(C)c2)CC1 | 0.281%
COc1ccc(CNc2nc(NCc3ccc(OC)cc3)c3ncn(C4CCCC4)c3n2)cc1 | -0.00506%
CC1(c2ccccc2)NC(=O)N(CC(=O)N2CC(=O)Nc3ccccc32)C1=O (stereo not drawn) | -2.96%
CN1CCN(C(=O)c2ccc(-c3ccc(Br)cc3)o2)CC1 | -1.87%
CCN(c1ccccc1)S(=O)(=O)c1ccc(C(=O)Nc2ccccc2OC)cc1 | -0.186%
Cn1nnnc1SCC(=O)Nc1sccc1C(N)=O | 0.459%
Cc1cc(C)nc(N/N=C/c2ccc([N+](=O)[O-])o2)n1 | 0.179%
O=C1COc2ccc(C(=O)COC(=O)c3ccccc3Cl)cc2N1 | -0.902%
COc1ccc(-n2cnc3cc(C(=O)NC4CCCC4)ccc32)cc1 | -0.505%
CC(C)(C)OC(=O)C[C@H]1C/C=C\C[C@@H](CC(=O)N[C@H](CO)Cc2ccccc2)C(=O)NC[C@@H](c2ccccc2)OC1=O | -0.103%
Cc1noc(C)c1NC(=O)Nc1ccc2c(c1)C(=O)N([C@H](C)CO)C[C@H](C)[C@@H](CN(C)S(=O)(=O)c1cn(C)cn1)O2 | -0.91%
O=C(Nc1ccccc1-c1nc2ccccc2[nH]c1=O)c1cccs1 | 71.9% (active)
CC(OC(=O)c1c(F)cccc1F)C(=O)NCCC1=CCCCC1 (stereo not drawn) | -0.382%
CCOC(=O)COc1cc(OCC(=O)OCC)c2c(=O)cc(-c3ccccc3)oc2c1 | -0.944%
COC(=O)[C@]1(CC(C)C)N[C@H](c2ccc(SC3CCCCC3)cc2)[C@@H]2C(=O)N(C)C(=O)[C@@H]21 | -0.318%

SMILES | inhibition
O=C1CCC/C=C\C[C@@H](CC(=O)N(CCO)Cc2ccccc2)C(=O)NCCO1 | -0.894%
Cn1c(N)c(C(=O)COC(=O)c2cccc(S(=O)(=O)N3CCOCC3)c2)c(=O)n(C)c1=O | -0.402%
O=C(COC(=O)CSc1ccccc1)Nc1ccc(F)cc1F | -1.54%
O=C(Nc1cccc(S(=O)(=O)N2CCOCC2)c1)C12CC3CC(CC(C3)C1)C2 | -0.903%
CN(CCc1ccccc1)C(=O)c1cccc(NC(=O)Cc2ccc([N+](=O)[O-])cc2)c1 | 0.236%
COc1ccc(Cl)cc1NC(=O)COC(=O)c1ccc(Br)o1 | -0.284%
COc1ccc(S(=O)(=O)N2CCOCC2)cc1NC(=O)CSc1nnc(NC2CC2)s1 | -0.646%
C[C@]12CC[C@H](O)CC1=CCC1C2CC[C@@]2(C)C1CC[C@@H]2NC(=O)CCC(=O)O (stereo partly drawn) | -0.89%
O=C(CSc1nc2ccccc2c(=O)n1-c1ccccc1F)N1CCOCC1 | -0.216%
CCCCCCSc1ccc([C@@H]2[C@H]3C(=O)N(CC)C(=O)[C@H]3[C@]3(C(=O)OC)CCCCN23)cc1 | 1.08%
CC1Cc2ccccc2N1S(=O)(=O)c1cccc(C(=O)OCC(=O)N2CCOCC2)c1 (stereo not drawn) | -1.13%
COc1cc(S(=O)(=O)N2CCN(C(=O)C3CC3)CC2)ccc1NC(C)=O | 0.285%
CC(C)Cn1c(SCC(=O)Nc2ccc(Cl)cc2F)nc(O)cc1=O | -0.953%
Cc1ccc(S(=O)(=O)N2[C@@H](c3cccc4ccccc34)C(C(=O)O)=C[C@H]2C(C)(C)C)cc1 | -1.33%
O=C(Nc1cccc(S(=O)(=O)N2CCCCC2)c1)c1cncc(Br)c1 | -0.246%
NC(=O)Nc1ccc(C(=O)OCC(=O)NC2CCCc3ccccc32)cc1 (stereo not drawn) | -0.0928%
O=C(COC(=O)c1cccnc1Cl)NC12CC3CC(CC(C3)C1)C2 | -1.76%
COc1ccc(Br)cc1CN(C)C(=O)C1CC(=O)N(C2CCCC2)C1 (stereo not drawn) | -1.57%
O=C(Nc1nnc(-c2ccccc2)o1)c1cccc(S(=O)(=O)N2CCOCC2)c1 | -0.807%
C=CCC[C@@H](Cc1ccc(F)cc1)C(=O)OC[C@H](Cc1c[nH]c2ccccc12)NC(=O)[C@@H](CC=C)CC(=O)N(CCO)Cc1ccccc1 | -0.461%
Cc1occc1C(=O)Nc1cccc(S(=O)(=O)N2CCOCC2)c1 | -0.0898%
O=C(Cn1cc(C(F)(F)F)ccc1=O)Nc1ccc2c(c1)OCCO2 | -0.216%
O=C(CN1C(=O)c2ccc([N+](=O)[O-])cc2C1=O)Nc1nnc(C2CC2)s1 | -0.729%
COc1cccc(NC(=O)COc2cccnc2[N+](=O)[O-])c1 | -0.0978%
C[C@H]1COC(=O)[C@H](CC(=O)OC(C)(C)C)C/C=C\C[C@@H](CC(=O)N[C@H](CO)Cc2ccccc2)C(=O)N1 | 0.871%
COc1cc(C=NNC(=O)c2cccnc2)ccc1OC(=O)c1ccccc1F | -0.897%
